DT40 TDP1 no CPT – qHTS for Inhibitors of human tyrosyl-DNA phosphodiesterase 1 (TDP1): qHTS in cells in absence of CPT; DT40 Tdp1-/- hTDP1 cells, no CPT, ATP luminescence, 48 h; Potency, µM (titrated, usually from 46.2 µM), for inactives: at the top dose activity change, negative = growth inhibition, most hits filed as inhibitors; hit rate 15% among 420,000; AID 686978, 2013; also: potency is read from the fitted curve at half-maximal effect; nearly all actives have a fitted effect of over 55% in size
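Growth of hTDP1-complemented DT40 Tdp1-knockout cells is measured by ATP luminescence after at least 48 hr compound exposure at 37 °C, with DMSO substituting for the 20 nM CPT used in the parallel screen.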
Six1-Eya2 blk – qHTS Assay for Inhibitors of the Six1/Eya2 Interaction. Homeobox protein SIX1 (Homo sapiens) + Protein phosphatase EYA2 (Homo sapiens), …. AlphaScreen GST-Six1/His-Eya2 binding, biochemical; hits give low values. activity change, % (test concentration not listed). hit rate 0.56% among 360,000. AID 651725, 2012; in the data active = activity change below about -65%; inconclusive = mostly about -30% to -63%
Target sequence (O00167 whole entry, looked up): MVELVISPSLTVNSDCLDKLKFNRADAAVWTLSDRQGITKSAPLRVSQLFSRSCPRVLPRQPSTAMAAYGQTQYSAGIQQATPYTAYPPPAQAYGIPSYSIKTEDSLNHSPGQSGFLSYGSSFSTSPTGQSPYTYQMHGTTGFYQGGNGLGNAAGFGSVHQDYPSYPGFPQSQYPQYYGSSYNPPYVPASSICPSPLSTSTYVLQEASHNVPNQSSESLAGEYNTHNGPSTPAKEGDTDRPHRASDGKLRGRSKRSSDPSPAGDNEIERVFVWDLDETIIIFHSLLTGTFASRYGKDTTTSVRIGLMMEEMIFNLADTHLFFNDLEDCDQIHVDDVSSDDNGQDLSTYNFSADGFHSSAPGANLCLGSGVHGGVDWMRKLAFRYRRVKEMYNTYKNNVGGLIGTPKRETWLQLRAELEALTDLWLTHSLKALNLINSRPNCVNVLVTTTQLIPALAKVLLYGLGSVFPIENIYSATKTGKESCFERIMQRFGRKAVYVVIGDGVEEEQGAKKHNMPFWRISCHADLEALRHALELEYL
Target sequence (Q15475 whole entry, looked up): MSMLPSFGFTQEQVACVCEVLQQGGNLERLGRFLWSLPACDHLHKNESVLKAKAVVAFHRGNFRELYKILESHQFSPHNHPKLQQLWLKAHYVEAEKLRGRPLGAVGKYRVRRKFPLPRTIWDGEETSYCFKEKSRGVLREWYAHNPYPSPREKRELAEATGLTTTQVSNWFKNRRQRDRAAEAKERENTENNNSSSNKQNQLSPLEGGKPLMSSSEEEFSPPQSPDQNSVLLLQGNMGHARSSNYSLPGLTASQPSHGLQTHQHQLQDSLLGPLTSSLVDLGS
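GST-Six1 + His-Eya2 (5X stock: 250/500 nM); Tris pH 8.0, 300 mM NaCl, 0.05% BSA, 0.02% Tween 20; GSH donor/Ni acceptor beads; 1 h 37 °C dark; AlphaScreen readout.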
DT40 TDP1 CPT – qHTS for Inhibitors of human tyrosyl-DNA phosphodiesterase 1 (TDP1): qHTS in cells in presence of CPT | chicken DT40 Tdp1-/-;hTDP1 cells + 20 nM CPT, ATP luminescence, 48 h | Potency, µM (doses to about 46.2 µM), for inactives: at the highest dose activity change, negative = growth inhibition, usual class: inhibitors | hit rate 12% among 420,000; also: potency is read from the fitted curve at half-maximal effect; nearly all actives have a fitted effect of over 55% in size
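Chicken DT40 Tdp1-/- cells complemented with human TDP1, 400 cells/well, exposed to compounds plus 20 nM camptothecin for at least 48 h at 37 C; viability read as ATP content by CellTiter-Glo luminescence.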
CtBP-E1A blk – qHTS Assay for Inhibitors of the CtBP/E1A Interaction | CtBP / adenovirus E1A interaction (AlphaScreen) | AlphaScreen GST-E1A/His-CtBP binding, 1536-well; hits give low values | activity change, % (test concentration not listed) | hit rate 0.49% among 340,000; in the data active = activity change below about -65%; inconclusive = mostly about -30% to -63%
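AlphaScreen with 125 nM GST-E1A and 125 nM His-CtBP (5X stocks) in Tris pH 8.0, 300 mM NaCl, BSA, Tween 20, TCEP. Compounds preincubated 2 h at 37 deg C, then glutathione donor/nickel acceptor beads added for 1 h at 37 deg C in dark.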
IL1B secr inh – qHTS for Inhibitors of Inflammasome Signaling: IL-1-beta AlphaLISA Primary Screen; activity change, % at 57.5 µM; THP-1 LPS/ATP IL-1B secretion, AlphaLISA, 16 h; hits give low values; hit rate 4.7% among 360,000; in the data active = activity change below about -50%; inconclusive = mostly about -30% to -49%
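THP-1 cells pretreated 1 hr with compounds (up to 57.5 uM final), then stimulated with LPS (250 ng/mL final) plus ATP (1.25 mM final); secreted IL-1B measured by AlphaLISA after 16 hr, decreased signal indicating inhibition.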
TDP1 inh – qHTS Assay for Inhibitors of Tyrosyl-DNA Phosphodiesterase (TDP1); Tyrosyl-DNA phosphodiesterase 1 (Homo sapiens), Q9NUW8; Potency, µM (doses to about 130 µM), without a hit: top-dose activity change, negative = inhibition, most hits filed as inhibitors; hit rate 0.28% among 350,000; recombinant TDP1, AlphaScreen DNA substrate cleavage; AID 485290, 2010; also: potency is read from the fitted curve at half-maximal effect; nearly all actives have a fitted effect of over 40% in size
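Here, a 5' biotin and 3' phosphotyrosine-FITC DNA oligonucleotide reports Tdp1 activity: intact substrate bridges AlphaScreen beads, while cleavage leaves a 3' phosphate and drops signal. All incubations at room temperature.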
The depositor's hits bear a star; i = inactive; ? = inconclusive; . = no result shown; [ ] = remark or other dose. A selection: hits, their analogues and other compounds. The true share with any hit is near 18%. Unless noted, calls follow the shape of the dose curve; as a rule, active = well fitted curve in the direction sought with a large enough effect; inconclusive = small, poorly fitted or top-dose-only effect, or another doubt; inactive = no such curve, though single readings can be large; an effect the other way counts as inactive or inconclusive. % is scaled to controls: 0 for no effect and ±100 for the full control effect.

SMILES	DT40 TDP1 no CPT	Six1-Eya2 blk	DT40 TDP1 CPT	CtBP-E1A blk	IL1B secr inh	TDP1 inh
COC(=O)C1=C(C(=O)OC)[C@@H]2N(C)c3ccccc3[C@@]23C[C@@H](CO)N(C(=O)C2CCC2)C3=N1	-13%	2	-2%	-5	-24	15%[12.3 µM]
O=C1c2nc3cc(-c4ccco4)[nH]n3c(=O)c2CN1Cc1ccccc1	-7%	-17	-5%	4	-5	.
O=C(COC(=O)c1ccc(S(=O)(=O)NCc2ccco2)cc1)Nc1ccccc1OC(F)F	2%	-2	7%	-2	0	5%
CCOc1ccc(NC(=O)Cc2ccc(NC(=O)N3CCCCc4ccccc43)cc2)cc1	5.2µM*	.	5.2µM*	.	.	8%
COc1ccc(S(=O)(=O)N2CCCCCC2)cc1C(=O)N(C)CCOc1ccccc1	18µM*	-2	?	4	-5	0%
Cc1noc2ncnc(N3CCCC(C(=O)NC(C)C)C3)c12 (stereo not drawn)	?	.	-27%	.	.	-6%
Cc1ccc(C(C)NC(=O)c2cc3cc(Br)ccc3oc2=N)cc1 (stereo not drawn)	21µM*	0	23µM*	3	i	2%
Cc1ccc2[nH]c(CSc3nnc(NC(=O)c4ccccc4C)s3)cc(=O)c2c1	5.8µM*	.	7.3µM*	.	.	5%
COc1ccc(/C=N/n2c(-c3ccco3)nc3ccccc3c2=O)cc1	?	2	?	-3	-11	-2%
c1ccc(-c2nc(N3CCN(c4ccccc4)CC3)nc(-n3ccnc3)n2)cc1	16µM*	-10	?	-9	?	7%
Cc1ncsc1CCSc1n[nH]c(=O)n1-c1ccccc1	1%	11	?	6	0	6%
CCC(=O)NC(NC(=O)CC)C(Cl)Cl	-1%	4	18%	4	13	-2%
O=C(Nc1ccc(Cl)cc1)c1cc(Br)ccc1OCC(=O)N1CCOCC1	?	6	?	-5	-92*	-2%
OCCNc1ncnc2c1sc1nc(N3CCOCC3)c3c(c12)CCC3	15µM*	0	?	-4	-53*	1%
O=C1OCCC1Sc1nnc(-c2cccs2)n1Cc1ccccc1 (stereo not drawn)	-20%	-2	2%	-4	19	6%
CCC[C@@H](CN1CCC[C@H]1CN1C(N)=NC[C@H]1CC(C)C)N1C[C@@H](Cc2ccccc2)N(CCCC2CCCC2)C1=N	12µM*	5	10µM*	-11	-66*	1%
Cc1cccc(N2CCN(C(=O)NCc3ccc(Cl)cc3)CC2)c1	21µM*	1	?	6	-6	5%[56.1 µM]
COc1ccc2c(c1)c(=O)c(C(=O)c1ccccc1)cn2Cc1ccccc1	-14%	-3	-7%	-1	-5	4%
COc1cc2c(cc1OC)[C@@H]1Cc3cc4c(cc3[C@H](C2)N1C)OCO4	-19%	2	4%	0	-1	3%
NC(=O)C1=C[C@@H](c2ccc(C(F)(F)F)cc2)C[C@@H](OCc2ccc(CO)cc2)O1	15µM*	0	?	.	-13	4%
COc1ccc(NC(=O)c2ccc3c(c2)nnn3C2CCCC2)cc1Cl	-25%	.	-2%	.	.	3%
Cc1ccc(-n2[nH]c(C)c(C=Nc3ccc(C)cn3)c2=O)cc1	16µM*	-4	9.2µM*	4	20	5%
Cc1ccccc1CSc1nc2ccccc2c(=O)n1C	26µM*	0	?	3	2	-16%
COCCCNC(=O)CN(Cc1ccc(Cl)cc1)S(C)(=O)=O	-6%	4	2%	15	0	0%
O=C(CCc1nc2ccccc2c(=O)[nH]1)Nc1nnc(SCc2ccc(Cl)cc2)s1	?	3	-25%	-1	16	-12%
SMILES	DT40 TDP1 no CPT	Six1-Eya2 blk	DT40 TDP1 CPT	CtBP-E1A blk	IL1B secr inh	TDP1 inh
COc1ccc(CCNC(=O)c2cc(-c3cc(C)cc(C)c3O)n[nH]2)cc1OC	?	-7	?	-15	-24	7%
COc1cc(C(=S)N2CCOCC2)ccc1OS(=O)(=O)c1ccc(NC(C)=O)cc1	9.2µM*	6	18µM*	-4	0	0%
COc1ccc(C2/C=C\CN(C(=O)NC34CC5CC(CC(C5)C3)C4)CC(=O)N2Cc2ccc(F)cc2)cc1 (stereo not drawn)	?	-9	23µM*	-17	29	7%
Cc1ccc(OCc2cc(C(=O)NC3CCCCC3)no2)cn1	8.2µM*	5	13µM*	.	19	1%
CSc1cccc(NC(=S)Nc2ccc(F)cc2)c1	?	3	23µM*	-2	-2	6%
NS(=O)(=O)c1ccc(CNC(=O)/C=C/c2ccccc2[N+](=O)[O-])cc1	-20%	2	-8%	.	30	3%
Cc1ccc(C(=O)Nc2ccc3c(c2)CCC3)cc1	-6%	-8	-15%	-14	?	3%
CCOC(=O)c1nc2sc3c(c2c(=O)n1C(C)C(=O)OCC)CCCC3 (stereo not drawn)	?	-9	10µM*	13	?	-9%
COc1cc2c(cc1OC)C1C(=O)c3ccc4c(c3OC1CO2)C=CC(C)(C)O4 (stereo not drawn)	0.065µM*	.	0.082µM*	.	.	13%[56.1 µM]
CC(c1ccon1)N(C)C(=O)c1cnn(-c2ncc3c(n2)-c2ccccc2CC3)c1C1CC1 (stereo not drawn)	16µM*	.	-11%[9.04 µM]	.	.	.
C[C@@H](C(=O)NCCc1ccccc1F)N1C(=O)N2CCc3c([nH]c4ccccc34)[C@@]2(C)C1=O	9.2µM*	-7	12µM*	-9	-10	.
COc1cc(O)c(C(CCN2CCN(c3ccccc3)CC2)c2ccc(N(C)C)cc2)c(OC)c1 (stereo not drawn)	21µM*	-78*	13µM*	-70*	?	28%
Cc1nc2c(OCc3cccc(Cl)c3)cccn2c1N(C)Cc1cccs1	16µM*	-12	21µM*	-8	-20	.
CC1CCN(C(=O)COc2cccc3c2CCN(C)C3=O)CC1	4%	16	-3%	0	45	1%
CCOc1ccccc1N1CC(c2nc3ccccc3n2CCOc2ccc(C(C)(C)C)cc2)CC1=O (stereo not drawn)	?	.	?	.	.	10%

From PubChem BioAssay
